According to PubChem BioAssay AID602144 (Vanderbilt Specialized Chemistry Center, 2011):
Calls of active or inactive are those of the source. No stated cut-off is given here; in the data, active means remaining activity below about 50%; inactive means the rest.

molecular target: Phospholipase D1 (Homo sapiens) (UniProt Q13393); experiment: PLD1 inhibitors in cells, Calu-1 cells, single concentration (AID 602144); details: cellular PLD1 activity, hits give low values;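 further: tested at 200 nM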
Sequence (Q13393 whole entry, looked up): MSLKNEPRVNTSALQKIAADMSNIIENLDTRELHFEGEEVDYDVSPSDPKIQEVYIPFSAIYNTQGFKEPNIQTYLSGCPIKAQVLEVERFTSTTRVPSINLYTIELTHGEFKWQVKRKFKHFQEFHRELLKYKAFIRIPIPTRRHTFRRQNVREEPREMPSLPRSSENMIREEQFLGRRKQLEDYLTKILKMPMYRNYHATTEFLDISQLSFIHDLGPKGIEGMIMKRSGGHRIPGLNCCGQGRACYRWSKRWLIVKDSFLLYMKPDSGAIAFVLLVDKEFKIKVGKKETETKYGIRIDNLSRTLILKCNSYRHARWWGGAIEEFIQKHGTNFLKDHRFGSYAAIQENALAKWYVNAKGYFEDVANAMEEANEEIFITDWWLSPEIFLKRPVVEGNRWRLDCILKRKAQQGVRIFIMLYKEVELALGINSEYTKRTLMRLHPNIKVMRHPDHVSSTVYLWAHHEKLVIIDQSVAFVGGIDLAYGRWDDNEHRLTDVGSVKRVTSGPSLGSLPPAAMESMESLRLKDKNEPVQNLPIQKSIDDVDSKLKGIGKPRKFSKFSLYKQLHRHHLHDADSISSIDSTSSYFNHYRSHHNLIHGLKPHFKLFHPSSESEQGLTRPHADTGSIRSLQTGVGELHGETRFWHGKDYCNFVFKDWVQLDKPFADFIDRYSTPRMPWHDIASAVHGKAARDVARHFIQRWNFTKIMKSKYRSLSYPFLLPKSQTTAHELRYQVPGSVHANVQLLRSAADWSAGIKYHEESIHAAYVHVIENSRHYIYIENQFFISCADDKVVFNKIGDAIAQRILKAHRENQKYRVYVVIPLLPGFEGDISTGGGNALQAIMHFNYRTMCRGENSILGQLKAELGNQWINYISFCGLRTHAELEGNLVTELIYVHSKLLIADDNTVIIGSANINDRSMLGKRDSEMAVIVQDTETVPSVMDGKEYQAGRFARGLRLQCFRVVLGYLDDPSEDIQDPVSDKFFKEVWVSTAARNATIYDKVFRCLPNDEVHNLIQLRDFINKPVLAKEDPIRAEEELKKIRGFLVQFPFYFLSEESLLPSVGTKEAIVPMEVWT
Sequence (Q13393 whole entry, looked up): as above

| Compound | remaining activity |
| --- | --- |
| Cc1ccc(NC(=S)NCCN2CCC(n3c(=O)[nH]c4ccccc43)CC2)cc1 | 152% (inactive) |
| C[C@@H](CN1CCC(n2c(=O)[nH]c3ccccc32)CC1)NC(=O)C1C[C@H]1c1ccccc1 (stereo not given in full) | 25.5% (active) |
| C[C@@H](CN1CCC(c2nc3ccc(F)cc3[nH]2)CC1)NC(=O)[C@H]1CC1c1ccccc1 (stereo not given in full) | 88% (inactive) |
| O=C(NCCN1CCN(c2ccncc2)CC1)c1ccc2ccccc2c1 | 139% (inactive) |
| O=c1[nH]c2ccccc2n1C1CCN(CCN2CCCC2)CC1 | 112% (inactive) |
| Cn1c(C2CCN(CCN)CC2)nc2ccccc21 (tested in a mixture with another compound) | 75% (inactive) |
| O=C(NCCN1CCC(c2nc3ccccc3[nH]2)CC1)c1ccc2ccccc2c1 | 101% (inactive) |
| C[C@@H](CN1CCC(n2nnc3cc(C(F)(F)F)ccc32)CC1)NC(=O)c1ccc2ccccc2c1 | 65.2% (inactive) |
| O=C(C1C[C@@H]1c1ccccc1)N1CCC2(CC1)C(=O)NCN2c1ccccc1 (stereo not given in full) | 86% (inactive) |
| O=C(NCCN1CCC(n2nnc3ccccc32)CC1)c1cnc2ccccc2c1 | 79.2% (inactive) |
| Cn1c(=O)n(C2CCN(CCNC(=O)c3ccc(F)cc3)CC2)c2ccccc21 | 84.4% (inactive) |
| O=C(NCCN1CCN(c2ccncc2)CC1)c1cc2cc(F)ccc2[nH]1 | 162% (inactive) |
| C[C@@H](CN1CCC(n2c(=O)[nH]c3ccccc32)CC1)NC(=O)c1ccc2ncccc2c1 | 29.2% (active) |
| O=C(NCCN1CCC(n2c(=O)[nH]c3cc(Cl)ccc32)CC1)c1ccc2ccccc2c1 | 10.3% (active) |
| C[C@@H](CN1CCC(c2nc3ccccc3[nH]2)CC1)NC(=O)c1ccc2ccccc2c1 | 58.7% (inactive) |
| CS(=O)(=O)N1CC2(CCN(CCNC(=O)c3cnc4ccccc4c3)CC2)c2ccccc21 | 99.4% (inactive) |
| O=C(NCCN1CCC(n2c(=O)[nH]c3ccccc32)CC1)c1cc2ccccc2c2ccccc12 | 7.23% (active) |
| Cc1ccc(C(=O)N[C@@H](C)CN2CCC(n3c(=O)[nH]c4cc(Br)ccc43)CC2)cc1 | 13% (active) |
| O=C(NCCN1CCC(n2c(=O)[nH]c3ccccc32)CC1)c1cc(-c2ccccc2)no1 | 62.9% (inactive) |
| C[C@@H](CN1CCC(n2nnc3cc(C(F)(F)F)ccc32)CC1)NC(=O)c1cnc2ccccc2c1 | 101% (inactive) |

| Compound | remaining activity |
| --- | --- |
| O=C(c1ccc(Cl)cc1)N1CCC(n2c(=O)[nH]c3cc(Cl)ccc32)CC1 | 79.2% (inactive) |
| C[C@@H](CN1CCC(n2c(=O)[nH]c3ccccc32)CC1)NC(=O)c1ccc(Cl)c(Cl)c1 | 20.9% (active) |
| O=C(NCCN1CCC(n2c(=O)[nH]c3ccccc32)CC1)c1ccc2cccc3c2c1CC3 | 93.4% (inactive) |
| O=C(NCCN1CCC2(CCc3ccccc32)CC1)c1ccc2ccccc2c1 | 124% (inactive) |
| O=C(NCCN1CCC(C(=O)NCCc2ccccn2)CC1)c1ccc2ccccc2c1 | 101% (inactive) |
| O=c1[nH]c2ccccc2n1C1CCN(CCNS(=O)(=O)c2ccccc2C(F)(F)F)CC1 | 94.8% (inactive) |
| O=c1[nH]c2ccccc2n1C1CCN(CCNC(=S)Nc2cccc3ccccc23)CC1 | 152% (inactive) |
| C[C@@H](CN1CCC(n2c(=O)[nH]c3cc(I)ccc32)CC1)NC(=O)c1ccc(Cl)cc1 | 15.5% (active) |
| NCCN1CCC(n2c(=O)[nH]c3cc(Cl)ccc32)CC1 (tested in a mixture with another compound) | 62.4% (inactive) |
| Cc1ccc(C(=O)N[C@@H](C)CN2CCC(n3c(=O)[nH]c4c(F)cccc43)CC2)cc1 | 40.7% (active) |
| O=C(NCCN1CC=C(n2c(=O)[nH]c3ccccc32)CC1)[C@H]1C[C@@H]1c1ccccc1 | 85.3% (inactive) |
| O=C(NCCN1CC=C(n2nnc3cc(C(F)(F)F)ccc32)CC1)c1cnc2ccccc2c1 | 44.5% (active) |
| O=C(NCCN1CCN(c2ccncc2)CC1)c1ccc(F)cc1 | 126% (inactive) |
| CS(=O)(=O)NCCN1CCC(n2c(=O)[nH]c3ccccc32)CC1 | 88% (inactive) |
| O=C(NCCN1CCC(n2c(=O)[nH]c3ccccc32)CC1)c1cc([N+](=O)[O-])cc([N+](=O)[O-])c1 | 50% (active) |
| CC(=O)c1cccc(NC(=O)NCCN2CCC(n3c(=O)[nH]c4ccccc43)CC2)c1 | 137% (inactive) |
| C[C@@H](CN1CCC2(C=Cc3ccccc32)CC1)NC(=O)c1ccc2ccccc2c1 | 102% (inactive) |
| C[C@@H](CN1CCC(n2c(=O)[nH]c3ccccc32)CC1)NC(=O)c1cc2cc(F)ccc2[nH]1 | 30.1% (active) |
| C[C@@H](CN1CCC(n2c(=O)[nH]c3cc(Br)ccc32)CC1)NC(=O)c1ccc(F)cc1 | 16.1% (active) |
| O=C(NCCN1CCN(c2ccccn2)CC1)c1ccc(Cl)cc1 | 153% (inactive) |
